“And” between values parts separate entries of the source, which are not always exact repeats. Identical values can stand only once. Inconclusive results are not listed. A call without a number means that no potency is given here. The source made the active and inactive calls. Calls follow the shape of the dose curve; as a rule, active = well fitted inhibition curve with a large enough effect in the repeat runs; inconclusive = weak or mixed curves; inactive = no such curve, though single readings can be large or run the other way.
These compounds were tested against Cytochrome P450 2C9 (Homo sapiens) (UniProt P11712) (assay: Cytochrome P450 family 2 subfamily C member 9 (CYP2C9) small molecule antagonists: luciferase biochemical (cell-free) qHTS assay (AID 1645842; also: nearly all actives have a fitted effect of over 55% in size)). Details: P450-Glo CYP2C9 enzyme assay, luciferin luminescence; series mostly up to 57.4 µM.
Chain of Cytochrome P450 2C9 (Homo sapiens) (P11712 whole entry, looked up): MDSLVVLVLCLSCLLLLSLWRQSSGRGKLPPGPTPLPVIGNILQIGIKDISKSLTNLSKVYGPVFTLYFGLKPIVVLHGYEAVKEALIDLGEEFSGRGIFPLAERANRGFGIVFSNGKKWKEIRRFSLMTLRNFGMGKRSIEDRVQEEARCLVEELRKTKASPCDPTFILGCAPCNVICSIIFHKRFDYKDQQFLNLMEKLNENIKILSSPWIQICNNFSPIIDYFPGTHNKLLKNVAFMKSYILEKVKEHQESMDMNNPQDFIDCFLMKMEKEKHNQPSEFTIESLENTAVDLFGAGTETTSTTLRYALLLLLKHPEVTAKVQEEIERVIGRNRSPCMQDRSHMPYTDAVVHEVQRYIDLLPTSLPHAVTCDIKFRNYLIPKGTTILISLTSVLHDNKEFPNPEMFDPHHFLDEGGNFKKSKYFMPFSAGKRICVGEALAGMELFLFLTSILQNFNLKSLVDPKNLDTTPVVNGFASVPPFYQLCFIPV
Protocol: National Center for Advancing Translational Sciences [NCATS] Assay Overview: Cytochrome P450 (CYP) enzymes are membrane-bound hemeproteins that play a key role in metabolism of drugs and xenobiotics. Assaying the effect of chemicals on CYP isozymes is useful to minimize the adverse drug reactions and toxicities in drug development process. Chemical compounds were tested for their effect on CYP enzyme activities by using P450-Glo (TM) screening systems (Promega Corporation, Madison, WI). These systems provide a luminescent method containing proluciferin substrates and are converted to luciferin products by CYP isozymes. The luciferin products formed are detected with a luciferin detection reagent, and the amount of light produced is proportional to CYP activity. P450-Glo (TM) CYP2C9 screening system (Catalog. No. V9790) was used to detect the compounds that interfere in CYP2C9 activity.
Assay Protocol Summary: Two ul of enzyme-substrate mix supplemented with 0.4% Bovine Serum Albumin was dispensed into medium binding white/solid 1536-well plates (Greiner Bio-One North America Inc., Monroe, NC) using a Flying Reagent Dispenser (FRD, Aurora Discovery, San Diego, CA). […] The assay plates were incubated at room temperature for 10 min. Then 2 ul of NADPH regeneration solution was added to each well of the assay plates using an FRD and incubated at 37C for 1 h. The reaction was stopped by adding 4 ul of detection reagent using an FRD and after 20 min incubation at room temperature, the luminescence signal was measured using a ViewLux plate reader (Perkin Elmer, Shelton, CT). Data were expressed as relative luminescence units.
Potency is read from the fitted curve at half-maximal effect.

Q: How did the Potency turn out when `CC(=O)NCCCCCC(=O)O` was run?
A: inactive

Q: Which Potency does the source give for `CC(=O)OCC(=O)[C@H]1CC[C@H]2[C@@H]3CCC4=CC(=O)CC[C@]4(C)[C@H]3CC[C@]12C` here?
A: 4.9 µM (active)

Q: Which Potency does the source give for `CN(C)CCN1C(=O)c2ccccc2N(C)c2ccccc21` here?
A: inactive

Q: Which Potency does the source give for `CCOc1ccccc1C(N)=O` here?
A: inactive

Q: How did the Potency turn out when `CC1(C)OC[C@@H]2O[C@@]3(C(=O)O)OC(C)(C)O[C@H]3[C@@H]2O1` was run?
A: inactive

Q: `O=C1C(CCS(=O)c2ccccc2)C(=O)N(c2ccccc2)N1c1ccccc1` (stereo not given) was tested. Which Potency did it give?
A: 3.09 µM (active)

Q: `Cc1ncc(CO)c(C=O)c1O` was tested. Which Potency did it give?
A: inactive

Q: `Oc1ccc(Cl)cc1Cc1cc(Cl)ccc1O` was tested. Which Potency did it give?
A: 7.76 µM (active)

Q: Which Potency does the source give for `Cc1nc(-c2ccc(Cl)cc2)oc1COC(C)(C)C(=O)O` here?
A: inactive

Q: For `NC(=O)C1(N2CCCCC2)CCN(CCCC(=O)c2ccc(F)cc2)CC1`, which Potency is on record?
A: inactive

Q: For `O=C1[C@H](CC[C@H](O)c2ccc(F)cc2)[C@@H](c2ccc(O)cc2)N1c1ccc(F)cc1`, which Potency is on record?
A: 6.92 µM (active) and 9.52 µM (active)

Q: Which Potency does the source give for `Cc1cccc(C)c1NC(=O)CN1CCCCCC1` here?
A: inactive

Q: How did the Potency turn out when `NS(=O)(=O)c1cc2c(cc1Cl)NC(CC1CCCC1)NS2(=O)=O` (stereo not given) was run?
A: inactive

Q: For `c1ccc(-c2nc[nH]c2-c2ccccc2)cc1`, which Potency is on record?
A: inactive

Q: `Nc1nc(-c2ccccc2)c(Br)c(=O)[nH]1` was tested. Which Potency did it give?
A: inactive

Q: `CCO[C@@H]1O[C@H](C(COCc2ccccc2)OCc2ccccc2)[C@H](OCc2ccccc2)[C@H]1O` (stereo not given in full) was tested. Which Potency did it give?
A: 3.09 µM (active)

Q: `CCN(CC)CCOc1ccccc1C(=O)CCc1ccccc1` was tested. Which Potency did it give?
A: inactive

Q: With `C[C@@]12C(=O)OC(=O)[C@]1(C)C1CCC2O1` as the compound, how does the Potency read?
A: inactive

Q: How did the Potency turn out when `CCOC(=O)[C@@](C)(N)Cc1ccc(O)c(O)c1` was run?
A: inactive

Q: How did the Potency turn out when `CN(C)CCC[C@@]1(c2ccc(F)cc2)OCc2cc(C#N)ccc21` was run?
A: inactive

Q: Which Potency does the source give for `COc1ccc(/C=N/NC(=O)c2ccncc2)cc1OC` here?
A: 12.3 µM (active)

Q: For `C[N+]12CCC(CC1)C(OC(=O)C(O)(c1ccccc1)c1ccccc1)C2` (stereo not given), which Potency is on record?
A: inactive

Q: Which Potency does the source give for `CCCCCCCCCCCCCCC[C@H](O)[C@@H](N)CO` here?
A: inactive

Q: With `CC(=O)NC(=O)c1ccccc1O` as the compound, how does the Potency read?
A: inactive

Q: `CCN(CC)CCNC(=O)c1cc(Br)c(N)cc1OC` was tested. Which Potency did it give?
A: inactive

Q: For `CCC(C(=O)OCCOCCN(CC)CC)c1ccccc1` (stereo not given), which Potency is on record?
A: inactive

Q: For `NC1CCN(c2nc3c(cc2F)c(=O)c(C(=O)O)cn3-c2ccc(F)cc2F)C1` (stereo not given), which Potency is on record?
A: inactive

Q: `CC(C)Cc1ccc(CC(=O)O)cc1` was tested. Which Potency did it give?
A: inactive

Q: `NCCNc1cccc2ccccc12` was tested. Which Potency did it give?
A: 24.5 µM (active)

Q: `COc1ccc(CN(CCN(C)C)c2ncccn2)cc1` was tested. Which Potency did it give?
A: inactive

Q: Which Potency does the source give for `C[C@@H](O)[C@H]1C(=O)N2C(C(=O)O)=C(S[C@@H]3CN[C@H](CNS(N)(=O)=O)C3)[C@H](C)[C@H]12` here?
A: 11 µM (active)

Q: Which Potency does the source give for `CCc1oc2ccccc2c1C(=O)c1cc(I)c(O)c(I)c1` here?
A: 0.347 µM (active)

Q: For `CC(=O)O[C@]1(C(C)=O)CC[C@H]2[C@@H]3C=C(Cl)C4=CC(=O)CC[C@]4(C)[C@H]3CC[C@@]21C`, which Potency is on record?
A: 8.71 µM (active)

Q: `CC(C)[C@@H]1CC[C@@H](C)CC1=O` was tested. Which Potency did it give?
A: inactive

Q: How did the Potency turn out when `NS(=O)(=O)c1ccc(Cl)c(S(N)(=O)=O)c1` was run?
A: inactive

Q: For `C[N+]1(C)CCC(=C(c2ccccc2)c2ccccc2)CC1`, which Potency is on record?
A: inactive

Q: For `CCOC(=O)C(C#N)=C(c1ccccc1)c1ccccc1`, which Potency is on record?
A: 2.45 µM (active)

Q: How did the Potency turn out when `CCN(CC)CCOC(=O)C(Cc1cccc2ccccc12)CC1CCCO1` (stereo not given) was run?
A: inactive

Q: Which Potency does the source give for `CCCCCCCCCCCCSCCOCCO` here?
A: 12.3 µM (active)

Q: How did the Potency turn out when `CCN1CCN(C(=O)N[C@@H](C(=O)N[C@@H]2C(=O)N3C(C(=O)O)=C(CSc4nnnn4C)CS[C@H]23)c2ccc(O)cc2)C(=O)C1=O` was run?
A: inactive

Source: PubChem BioAssay (NCATS)
